About 2,000 (36%) of roughly 5,500 compounds were called active. Inconclusive results (about 18%) are left out. No stated cut-off is given here; in the data, active means normalized growth mostly below about 0.91 (no sharp cut-off); inconclusive means no clear call, values can overlap the other calls; inactive means mostly above about 0.92. Some of the results follow.
Assay: chemical genetic growth profiling, strain panel (AID 1159580);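 further: tested at 20 µM; growth read once vehicle control cultures reached saturation at 30 °C; 1 = growth at the plate median or of vehicle wells; lower values mean less growth of the strain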
Conditions: S. cerevisiae deletion strains, growth OD
[1] = locus YAL040C, strain CLN3, hits give low values
[2] = locus YCL061C, strain MRC1 (second series), hits give low values
[3] = locus YER002W, strain NOP16, hits give low values
[4] = locus YGR078C, strain PAC10, hits give low values
[5] = locus YGR229C, strain SMI1, hits give low values
[6] = locus YJR075W, strain HOC1, hits give low values
[7] = locus YNL175C, strain NOP13, hits give low values
[8] = locus YNL197C, strain WHI3, hits give low values
[9] = locus YNL224C, strain SQS1, hits give low values
[10] = locus YNL322C, strain KRE1, hits give low values
[11] = locus YOR083W, strain WHI5 (second series), hits give low values

Measured: normalized growth

NCCNC(=O)Cc1ccc(NC(=O)Cc2ccc(Nc3ncnc4c3ncn4[C@@H]3O[C@H](CO)[C@H](O)C3O)cc2)cc1 (some centres undefined)
inactive: [1] 1.01 | [2] 0.999 | [3] 0.999 | [4] 1.01 | [5] 1.03 | [6] 1 | locus YMR263W, strain SAP30, hits give low values 1.01 | [7] 1.01 | [8] 1.02 | [9] 0.994 | [10] 1 | [11] 1.02

COC(=O)N1CCN(C(=O)Cc2ccc(Cl)c(Cl)c2)C(CN2CCCC2)C1 (centres undefined)
inactive: [1] 0.997 | [2] 1.01 | locus YDR150W, strain NUM1, hits give low values 1 | locus YDR363W, strain ESC2, hits give low values 1 | [3] 0.995 | [4] 1 | [5] 0.982 | [6] 1.01 | locus YMR307W, strain GAS1, hits give low values 1 | locus YNL128W, strain TEP1, hits give low values 1.01 | locus YNL153C, strain GIM3, hits give low values 1 | [7] 1.01 | [8] 1.04 | [9] 1 | [10] 1.01 | [11] 1.05 | locus YPL241C, strain CIN2, hits give low values 1

Cc1nc(-c2ccc(C(F)(F)F)cn2)[nH]c(=O)c1Cl
inactive: locus YAR019C, strain CDC15, hits give low values 0.899 | locus YBL105C, strain PKC1, hits give low values 0.932 | locus YBR135W, strain CKS1, hits give low values 0.916 | locus YBR136W, strain MEC1, hits give low values 0.922 | locus YBR160W, strain CDC28, hits give low values 0.922 | locus YDL017W, strain CDC7, hits give low values 0.938 | locus YDL028C, strain MPS1, hits give low values 0.909 | locus YDL101C, strain DUN1, hits give low values 0.939 | locus YDL108W, strain KIN28, hits give low values 0.921 | locus YDL132W, strain cdc53, hits give low values 0.905 | locus YDL214C, strain PRR2, hits give low values 0.86 | locus YDR052C, strain DBF4, hits give low values 0.943 | locus YDR054C, strain cdc34, hits give low values 0.887 | locus YDR226W, strain ADK1, hits give low values 0.924 | locus YDR477W, strain SNF1, hits give low values 0.833 | locus YER123W, strain YCK3, hits give low values 0.692 | locus YER133W, strain GLC7, hits give low values 0.831 | locus YFL009W, strain cdc4, hits give low values 0.896 | locus YFL029C, strain CAK1, hits give low values 0.901 | locus YFR003C, strain YPI1, hits give low values 0.929 | locus YFR019W, strain FAB1, hits give low values 0.908 | locus YFR028C, strain CDC14, hits give low values 0.918 | locus YGR040W, strain KSS1, hits give low values 0.834 | locus YGR052W, strain FMP48, hits give low values 0.815 | locus YGR092W, strain DBF2, hits give low values 0.689 | locus YHR079C, strain IRE1, hits give low values 0.639 | locus YHR082C, strain KSP1, hits give low values 0.945 | locus YHR205W, strain SCH9, hits give low values 0.978 | locus YIL147C, strain SLN1, hits give low values 0.919 | locus YJL095W, strain BCK1, hits give low values 0.675 | locus YJL128C, strain PBS2, hits give low values 0.928 | locus YJL157C, strain FAR1, hits give low values 0.813 | locus YJR016C, strain ILV3, hits give low values 0.924 | locus YJR066W, strain TOR1 (second series), hits give low values 0.769 | locus YJR066W, strain TOR1, hits give low values 0.848 | locus YKL048C, strain ELM1, hits give low values 0.927 | locus YKL067W, strain YNK1, hits give low values 0.857 | locus YKL101W, strain HSL1, hits give low values 0.88 | locus YKL193C, strain SDS22, hits give low values 0.903 | locus YKL203C, strain TOR2, hits give low values 0.886 | locus YLR133W, strain CKI1, hits give low values 0.857 | locus YLR403W, strain SFP1, hits give low values 0.809 | locus YML070W, strain DAK1, hits give low values 0.825 | locus YMR001C, strain CDC5, hits give low values 0.914 | locus YMR205C, strain PFK2 (second series), hits give low values 0.859 | locus YMR277W, strain FCP1, hits give low values 0.893 | locus YNL006W, strain LST8, hits give low values 0.957 | locus YNL020C, strain ARK1, hits give low values 0.853 | locus YNL161W, strain CBK1, hits give low values 0.912 | locus YNL183C, strain NPR1, hits give low values 0.696 | locus YNL207W, strain RIO2, hits give low values 0.919 | locus YNL222W, strain SSU72, hits give low values 0.905 | locus YNL307C, strain MCK1 (second series), hits give low values 0.826 | locus YOL078W, strain AVO1, hits give low values 0.896 | locus YOL136C, strain PFK27, hits give low values 0.868 | locus YOR061W, strain CKA2, hits give low values 0.858 | locus YOR119C, strain RIO1, hits give low values 0.821 | locus YOR231W, strain MKK1, hits give low values 0.685 | locus YOR329C, strain SCD5, hits give low values 0.93 | locus YPL031C, strain PHO85, hits give low values 0.787 | locus YPL153C, strain RAD53, hits give low values 0.755 | locus YPL204W, strain HRR25, hits give low values 0.777 | locus YPL209C, strain IPL1, hits give low values 0.926 | locus YPR025C, strain CCL1, hits give low values 0.923 | locus YPR106W, strain ISR1, hits give low values 0.95 | locus YPR111W, strain DBF20, hits give low values 0.937 | strain NNK1, hits give low values 0.932 | strain TSCII, hits give low values 0.888
active: locus YLR113W, strain HOG1, hits give low values 0.651 | locus YPL256C, strain CLN2, hits give low values 0.72

Reference: PubChem BioAssay AID1159580 (chemical genetic matrix, 2015)
